IEC-6 tox – cytotoxicity in IEC-6 intestinal epithelial cells, primary screen, cytotoxicity control for KLF5 inhibitor project, cell-based, luminescence | hit rate 0.78% among 290,000 | AID 1825, 2009 | IEC-6 cytotoxicity, luminescence viability | inhibition, % at 5 µM; in the data active = inhibition above about 22%
Ba/F3 V617F tox – reduced viability of JAK2V617F-dependent Ba/F3 cells, primary screen, JAK2V617F inhibitor project, cell-based, Ba/F3 EpoR-JAK2V617F, luminescence | ATP luminescence | inhibition, % at 5.6 µM | hit rate 1.1% among 220,000 | AID 1446, 2008;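 active = inhibition above the campaign mean plus 3 SD over all tested compounds, cut at about 24% in these data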;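 note: cytokine-independent growth of Ba/F3 cells driven by EpoR plus mutant JAK2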
KLF5 inhibitor – KLF5 expression inhibitors, primary screen, DLD-1 cells, luminescence; DLD-1 KLF5 promoter-luciferase reporter; inhibition, % at 5 µM; hit rate 0.23% among 290,000; AID 1700, 2009;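 active = inhibition above a per-plate limit of that plate's mean compound inhibition plus 3 SD, cut at about 60% in these data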;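 note: higher means less KLF5 promoter-driven luciferase light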
APP 5UTR inh – inhibitors of APP translation via 5'UTR reporter, primary screen, APP 5'UTR luciferase, SH-SY5Y cells. SH-SY5Y APP 5'UTR-luciferase reporter, luminescence. inhibition, % at 2 µM. hit rate 0.82% among 190,000. AID 1285, 2008;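 active = inhibition above a set limit, derived from the sample mean plus 3 SD, cut at about 45% in these data; inconclusive = one replicate passes the limit while the other fails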
aSyn UTR inh – MLPCN primary screen, SNCA 5' untranslated region; hit rate 0.82% among 300,000; alpha-synuclein 5'UTR reporter, inhibitor activity; inhibition, % (tested at 7.5 µM); in the data active = inhibition above about 60%; inconclusive = no clear call, values can overlap the other calls;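 note: H4 neuroglioblastoma cells stably carrying SNCA 5'UTR luciferase fusion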
BaF3 parental – parental Ba/F3 cell viability inhibition, counter-screen for JAK2V617F inhibitor project, murine pro-B, CellTiter-Glo luminescence | inhibition, % at 5.6 µM | CellTiter-Glo ATP luminescence | hit rate 1.1% among 220,000;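 active = inhibition above a per-campaign cutoff, the mean inhibition of all tested compounds plus 3 SD, cut at about 27% in these data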
Each line names hits and unclear results; the compound was inactive in the other large screens. This is a sample that favours compounds with a hit; in the whole collection about 2.1% have one here.

COCCN1CCN(C(=O)c2cc(COc3cncc(Cl)c3)on2)CC1	none (no result: Ba/F3 V617F tox, APP 5UTR inh, BaF3 parental)
c1ccc(CN2CCN(c3nc(-c4ccccn4)nc4ccccc34)CC2)cc1	none
Cn1c(/C=C/c2ccccc2)nc2ccccc2c1=O	none (no result: Ba/F3 V617F tox, APP 5UTR inh, BaF3 parental)
Cc1ccc2c(c1)Cc1nc3ccccc3nc1-2	aSyn UTR inh 71
Nc1ccc(-c2nc3cc(N)ccc3o2)cc1	none (no result: Ba/F3 V617F tox, APP 5UTR inh, BaF3 parental)
Cc1ccn2c(Nc3ccccc3C)c(-c3ccccn3)nc2c1	none
CCc1nnc(NC(=O)CCC(=O)N2CCN(c3cc(Cl)ccc3C)CC2)s1	none (no result: Ba/F3 V617F tox, APP 5UTR inh, BaF3 parental)
Oc1c(C(Nc2cccc(C(F)(F)F)c2)c2ccncc2)ccc2cccnc12 (configuration not stated)	aSyn UTR inh 82
C=CCNC(=S)N(CC)c1cccc2ccccc12	Ba/F3 V617F tox 34.3, BaF3 parental 35.6
COc1ccc(CN(C)C(=O)C2CCN(C(=O)Nc3ccccc3)CC2)cc1	none (no result: IEC-6 tox, Ba/F3 V617F tox, KLF5 inhibitor, APP 5UTR inh, BaF3 parental)
Nc1ccc(Br)cc1-c1nc2ccccc2[nH]c1=O	IEC-6 tox 39, Ba/F3 V617F tox 66, BaF3 parental 100
CC(=O)Nc1sc(C)c(C)c1C(=O)OCC(=O)N(CC(C)C)c1c(N)n(Cc2ccccc2)c(=O)[nH]c1=O	aSyn UTR inh 77.3 (no result: IEC-6 tox, Ba/F3 V617F tox, KLF5 inhibitor, APP 5UTR inh, BaF3 parental)
CN(C)c1ccc(-c2nc3cc(N)ccc3o2)cc1	aSyn UTR inh 93 (no result: Ba/F3 V617F tox, APP 5UTR inh, BaF3 parental)
O=C(Nc1ccccc1)c1cn2ccccc2n1	none (no result: APP 5UTR inh)
CCCN(Cc1cc2cc(OC)ccc2[nH]c1=O)C(=O)c1ccncc1	none
Cc1cc(C(=O)N/N=C2\CCCc3ccccc32)c(C)o1	APP 5UTR inh 68
Clc1ccccc1-c1nnc2sc(-c3ccncc3)nn12	none
Cc1ccccc1Nc1c(-c2ccccn2)nc2ccccn12	aSyn UTR inh 64
Cc1ccc(Nc2c(-c3ccccn3)nc3cccc(C)n23)cc1	APP 5UTR inh 67.5
O=C(C1CCCO1)N1CCN(C(=S)Nc2ccc(F)c(Cl)c2)CC1 (configuration not stated)	Ba/F3 V617F tox 28, BaF3 parental 27
Cc1cccc(-n2ncc3c(N(C)C4CCCCC4)ncnc32)c1	aSyn UTR inh 66 (no result: IEC-6 tox, Ba/F3 V617F tox, KLF5 inhibitor, APP 5UTR inh, BaF3 parental)
COc1ccc(/C=N\N=C2/SC(CC(=O)O)C(=O)N2c2ccc(O)cc2)cc1OC (configuration not stated)	none
O=C1C(=O)N(C2CCS(=O)(=O)C2)C(c2cccc(O)c2)/C1=C(/O)c1ccc(Cl)cc1 (configuration not stated)	none (no result: Ba/F3 V617F tox, APP 5UTR inh, BaF3 parental)
Cc1ccccc1NS(=O)(=O)c1c(C(=O)N2CCCCCC2)c(C)n(C)c1C	none (no result: Ba/F3 V617F tox, APP 5UTR inh, BaF3 parental)
O=C(O)c1ccccc1N/N=C\c1ccnc2ccccc12	aSyn UTR inh 76
Nc1nc(Nc2ccccc2)nc(NCc2ccccc2)c1[N+](=O)[O-]	aSyn UTR inh 84 (no result: APP 5UTR inh)
CN(C)c1ccc(C(CNC(=O)c2ccco2)N2CCCC2)cc1 (configuration not stated)	none (no result: Ba/F3 V617F tox, APP 5UTR inh, BaF3 parental)
CCCCC1CCC(c2nc(-c3ccccn3)no2)CC1 (configuration not stated)	aSyn UTR inh 97
Cc1ccc(C23CC4CC(CC(C(=O)N5CCN(C)CC5)(C4)C2)C3)cc1	none (no result: APP 5UTR inh)
Cc1cc(C)n(-c2ccc3cccc(NS(C)(=O)=O)c3n2)n1	aSyn UTR inh 90
COc1cc(NC(C)CCCN)c2ncccc2c1 (configuration not stated)	none (no result: IEC-6 tox, Ba/F3 V617F tox, KLF5 inhibitor, APP 5UTR inh, BaF3 parental)
O=C(C[n+]1ccccc1)N/N=C/c1c(F)cccc1Cl	none (no result: Ba/F3 V617F tox, APP 5UTR inh, BaF3 parental)
Cc1cc(C)cc(-n2c(C)cc(/C=N/NC(=O)CN(c3c(C)cccc3C)S(C)(=O)=O)c2C)c1	APP 5UTR inh 90
O=S(=O)(Nc1cc(Sc2cccc3cccnc23)c(O)c2ccccc12)c1ccc(F)cc1	IEC-6 tox 50.9, APP 5UTR inh 78.1
COC(=O)CCC(=O)NC(=S)Nc1ccc(S(=O)(=O)Nc2cc(OC)nc(OC)n2)cc1	none
CCOC(=O)C1(CC2CC2)CCN(Cc2ccc(OC)cc2F)CC1	BaF3 parental 80
CCOC(=O)C1(CC2CC2)CCN(Cc2cc(Cl)c(O)c(OC)c2)CC1	none
